Screening data: PubChem, several laboratories
GAA850 FXN act = increases GAA850 frataxin promoter reporter activity; HEK293 lucGAA850 FXN promoter luciferase reporter, 24 h; percent of 10 µM SAHA response; activation, % at 6 µM; actives 0.56% (n = 360,000); AID 540364;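 active = activation above the average of all compounds screened plus 3 SD, cutoff fixed separately per campaign, cut at about 7.5% in these data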;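 also: 0% = DMSO wells and 100% = 10 µM SAHA wells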
Wnt bcat act = activates Wnt/beta-catenin signaling in a reporter cell assay | activator, plate reader | activation, % at 9.35 µM | actives 1.2% (n = 300,000) | AID 743398; in the data active = activation above about 30%, passing the limit was not always enough; inconclusive = no clear call, values can overlap the other calls;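 also: 0% = neutral control wells and 100% = positive control wells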
esBAF inh = blocks esBAF chromatin remodeling in mouse ES cells | actives 2% (n = 350,000) | AID 602393 | reporter increase, % at 12.5 µM | Bmi1-luciferase knock-in reporter, 24 h; 100% = twice the neutral-well signal; in the data active = activation above about 40%; inconclusive = no clear call, values can overlap the other calls;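 also: 0% = median of the plate's neutral control wells and 100% = double that signal; a rise in the Bmi1 reporter signal indicates esBAF inhibition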
AHR act = activators of human aryl hydrocarbon receptor. AID 2796. P35869. actives 2.5% (n = 320,000). AHR-responsive luciferase reporter cells, luminescence. activation, % at 5 µM; in the data active = activation above about 47%;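 also: 0% = vehicle wells and 100% = reference agonist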
Target sequence (P35869 whole entry, looked up): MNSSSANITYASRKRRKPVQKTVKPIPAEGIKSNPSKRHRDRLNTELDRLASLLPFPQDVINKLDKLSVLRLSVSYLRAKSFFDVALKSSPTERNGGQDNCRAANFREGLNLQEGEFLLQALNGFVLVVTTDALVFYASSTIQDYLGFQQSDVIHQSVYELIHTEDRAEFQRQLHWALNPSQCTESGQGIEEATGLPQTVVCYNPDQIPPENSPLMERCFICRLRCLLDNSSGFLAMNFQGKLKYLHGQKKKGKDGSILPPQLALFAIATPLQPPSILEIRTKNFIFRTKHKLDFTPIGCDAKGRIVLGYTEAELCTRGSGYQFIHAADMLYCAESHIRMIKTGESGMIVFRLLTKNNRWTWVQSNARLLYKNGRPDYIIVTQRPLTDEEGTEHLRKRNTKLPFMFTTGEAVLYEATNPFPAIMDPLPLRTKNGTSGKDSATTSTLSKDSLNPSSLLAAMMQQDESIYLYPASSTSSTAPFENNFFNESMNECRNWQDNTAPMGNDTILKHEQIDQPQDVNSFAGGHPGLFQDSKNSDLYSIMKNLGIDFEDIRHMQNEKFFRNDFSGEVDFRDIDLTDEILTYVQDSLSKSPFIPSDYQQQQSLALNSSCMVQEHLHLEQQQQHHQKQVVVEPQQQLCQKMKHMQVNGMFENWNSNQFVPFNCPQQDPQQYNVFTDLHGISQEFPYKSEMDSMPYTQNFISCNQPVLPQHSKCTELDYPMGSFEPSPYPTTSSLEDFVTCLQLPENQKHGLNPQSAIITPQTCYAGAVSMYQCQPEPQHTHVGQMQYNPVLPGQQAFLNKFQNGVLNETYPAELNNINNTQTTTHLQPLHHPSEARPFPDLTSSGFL
MITF act = MITF TRPM1 promoter activation in melanoma cells; actives 0.75% (n = 300,000); SK-MEL-5 TRPM1-promoter luciferase, 24 h; % of positive control, neutral wells = 0; activation, % at 12.5 µM;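 active = mean activation of at least 80% with every replicate also reaching 80%; inconclusive = mean reaches 80% but some replicate falls short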;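 also: 0% = neutral control wells and 100% = parthenolide positive control wells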
AHR act cf = human AHR activation, confirmation; shares compounds with AHR act; human cells, AHR-responsive luciferase reporter, luminescence; activation, % at 9 µM; actives 87% (n = 2,300); in the data active = activation above about 49%;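 also: HepG2 hepatoma cells carrying a DRE-driven firefly luciferase reporter; 0% = vehicle wells and 100% = reference agonist wells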
PXR counter = activates human PXR in AHR activator counter-screen | shares compounds with AHR act | cell-based PXR reporter, luciferase luminescence | activation, % at 11.6 µM | actives 88% (n = 2,300); in the data active = activation above about 11%;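 also: human hepatoma DPX-2 cells expressing full-length human PXR; 0% = DMSO and 100% = reference agonist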
Numbers without * were called inactive; ? = inconclusive; . = not tested or not shown. Only some compounds are listed: those with a hit (about 4.2% of all), similar ones and a draw of the others.

SMILES	GAA850 FXN act	Wnt bcat act	esBAF inh	AHR act	MITF act	AHR act cf	PXR counter
CC(=O)Nc1ccc2c(c1)C(=Nc1ccccc1)c1ccccc1-2	2	10	34	.	6	.	.
O=c1[nH]cnc2c1sc1nc(C(F)F)cc(-c3ccccc3)c12	0	0	-9	106*	-11	76*	10*
Fc1ccc(/C=N/Nc2nccnc2Cl)cc1	6	12	39	18	.	.	.
CC(=O)Nc1ccc(/C=C/c2nc(-c3ccccc3O)n[nH]2)cc1	7	18	73*	81*	58	104*	7
Clc1ccc2c(c1)C(c1cccs1)=NNC(c1cccnc1)=N2	-1	-3	12	105*	-14	56*	50*
CC1CCc2nc(NC(=O)C3CC3)sc2C1 (stereo unspecified)	2	.	.	135*	41	105*	37*
Cc1ccc(-c2cc(-c3n[nH]c(=S)o3)c3ccccc3n2)cc1	3	6	.	5	-6	.	.
C[C@@H](NC(=O)[C@@H]1[C@@H](CO)[C@@H]2Cn3c(ccc(-c4ccccc4)c3=O)[C@H]1N2C)c1ccccc1	.	.	-2	.	.	.	.
COc1cc(C(=O)N/N=c2/sc3ccccc3n2C)cc(OC)c1OC	1	0	.	171*	-11	82*	56*
COc1cccc(NC(=O)N[C@@H]2CC[C@@H](CC(=O)NCc3ccccn3)O[C@H]2CO)c1	.	.	-1	.	.	.	.
COc1cccc(Cn2nnc(C(=O)Nc3cc(C)ccc3OC)c2N)c1	2	.	-26	128*	7	34	26*
O=C(Nc1nc2ccccc2s1)c1ccc(Cl)s1	1	22	?	82*	62	50*	12*
N#Cc1nc(-c2ccccc2)oc1NCCCn1ccnc1	1	0	4	99*	-13	104*	28*
CN(C)c1nc(N)nc(-c2nc3ccccc3s2)n1	6	31*	.	80*	11	167*	.
Cc1cc(C(=O)Nc2cccc3c2O[C@@H](CN(C)CC2CC2)[C@@H](C)CN([C@@H](C)CO)C3=O)n(C)n1	.	.	0	.	.	.	.
O=C(Nc1ccccc1C(=O)N/N=C/c1ccc(O)cc1)c1ccccc1	2	10	.	103*	60	88*	28*
Cc1ccc(S(=O)(=O)Nc2ccc3c(c2)CC(=O)N([C@H](C)CO)C[C@@H](C)[C@@H](CN(C)C(=O)Nc2ccc4c(c2)OCO4)O3)cc1	.	.	-2	.	.	.	.
c1ccc(C2=Nc3c(ccc4ccccc34)C(c3ccncc3)=NN2)cc1	-1	1	.	80*	-31	110*	46*
CN1C(=O)c2cc(NC(=O)c3ccc(F)c(F)c3)ccc2OC[C@@H]2O[C@@H](CC(=O)N[C@@H]3CCN(Cc4ccccc4)C3)CC[C@H]21	.	.	5	.	.	.	.
COc1ccccc1NC(=O)N1CC[C@@H]2[C@@H](CO)N(C)c3ccc(-c4cccc(F)c4)cc3[C@@H]21	.	.	1	.	.	.	.
CCOc1ncccc1C(=O)Nc1ccc(Cl)cc1	2	3	.	117*	-6	122*	19*
CN(C)/C=N/c1nc(-c2ccc3c(c2)OCO3)cs1	5	71*	22	81*	76	69*	28*
CCNC(=O)O/N=C(\C)c1sc(-c2ccc(Cl)cc2)nc1C	2	8	43*	135*	.	135*	17*
CCCN1[C@H](C(=O)OC)[C@@H](CO)[C@@H]2Cn3c(ccc(-c4ccccc4OC)c3=O)[C@@H]21	.	.	-3	.	.	.	.
O=C(Nc1ccc(Cl)cn1)c1ccccc1F	-3	39*	.	148*	30	77*	21*
SMILES	GAA850 FXN act	Wnt bcat act	esBAF inh	AHR act	MITF act	AHR act cf	PXR counter
CO[C@@H]1CN(C)C(=O)c2ccc(NC(=O)Nc3ccc(Cl)cc3)cc2OC[C@H](C)N(C(=O)Nc2c(C)noc2C)C[C@H]1C	.	.	3	.	.	.	.
O=C(NC1CCCC1)c1c(O)nc2sccn2c1=O	0	-2	4	85*	3	114*	10
CCCNC(=O)N1[C@@H]2Cn3c(ccc(-c4cccc(OC)c4)c3=O)[C@H]1[C@@H](C(=O)NCC)[C@@H]2CO	.	.	-5	.	.	.	.
CO[C@H]1CN(C)C(=O)c2ccc(NC(=O)c3ccccc3F)cc2OC[C@H](C)N(C(C)=O)C[C@@H]1C	.	.	-3	.	.	.	.
COc1ccc(NC(=O)Nc2cccc3c2O[C@H](CN(C)C(=O)Nc2ccccc2)[C@H](C)CN([C@@H](C)CO)C3=O)cc1	.	.	-1	.	.	.	.
COc1cccc(C(=O)Nc2nnc(C(C)C)s2)c1	1	.	-39	133*	17	0	28*
O=C(CSc1nc2ncc(Br)cc2[nH]1)c1cccc([N+](=O)[O-])c1	-1	.	.	92*	-9	67*	98*
CC(C)c1ccc(NC(=S)Nc2cccc3ccccc23)cc1	0	10	-9	90*	1	90*	81*
COc1ccccc1NC(=O)c1nc[nH]c1C(=O)Nc1ccccc1OC	-1	-9	-8	108*	6	53*	19*
CCOC(=O)c1ccc(Nc2ncccc2[N+](=O)[O-])cc1	6	20	?	2	66	.	.
O=C(O)CC(=O)Nc1ccccc1	-1	.	1	2	-7	.	.
O=C(O)c1ccc(N/N=C/C2=Cc3ccccc3OC2)cc1	6	41*	81*	122*	138*	83*	18*
O=C(O)c1ccccc1C(=O)Nc1cc(-c2ccccc2)[nH]n1	0	-3	-5	1	-3	.	.
Oc1ccc(CN2CCN(Cc3ccccc3)CC2)c2cccnc12	1	6	6	-1	.	.	.
Cc1ccc(S(=O)(=O)N[C@H]2CC[C@@H](CC(=O)NCCN3CCCCC3)O[C@@H]2CO)cc1	.	.	1	.	.	.	.
CC1CCc2nc(NC(=O)CN3CCOCC3)sc2C1 (stereo unspecified)	0	0	20	29	.	.	.
COc1cccc(-c2noc(-c3ccc(Br)o3)n2)c1	4	15	.	84*	68	88*	5
O=C(NNC(=O)c1sccc1-n1cccc1)c1cccc(Cl)c1	2	.	.	133*	-7	114*	101*
S=c1[nH]c(-c2ccccc2)cn1/N=C/c1ccncc1	2	-1	16	88*	8	135*	8
N/C(=N\c1nc2ccccc2o1)NC(=O)c1ccccc1F	4	.	.	104*	27	167*	15*
CN1/C(=C\C(=O)COC(=O)c2ccc(O)cc2)C(C)(C)c2ccccc21	2	-9	-5	3	-15	.	.
O=C(/C=C/c1ccc(Cl)cc1Cl)c1ccc[nH]1	3	.	26	-3	43	.	.
COC(=O)c1cc(/C=C/c2ccccc2)on1	0	.	-3	-1	.	.	.
